Where “and” joins values, the source holds several entries; their conditions need not be identical. Equal entries are not always repeated. More than one record can exist for a structure, and the calls need not agree. Calls of active or inactive are those of the source.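 Rule for the calls, unless noted: active = inhibition at or above 50% relative to wild type and mutant plate controls; inactive = inhibition below 50%.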
Legend:
[1] = inhibitors of TNFa-induced NFkB p65 translocation, primary screen, imaging, HUVEC, MLSMR starter and 10KST1 sets (AID 438;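 active = inhibition above 20% together with a positive visual image hit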;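 note: compound added about 3h40 before a 20 min TNFalpha stimulation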;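 for inhibition: signal is the nuclear over cytoplasmic p65 intensity ratio per well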); conditions: HUVEC TNFa-induced p65 nuclear translocation; cell count: measured here: nuclei count (cytotoxicity indicator), at 2.08 µM; inhibition: at 2 µM, stronger effect = higher value, 0% TNFa-plus-vehicle, 100% no-TNFa wells
[2] = endothelial E-selectin expression blockers – imaging, HUVEC, immunofluorescence, MLSMR starter and 10KST1 sets, primary screen (AID 487;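 active = visually confirmed hit in the image check and inhibition above 20%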;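 for inhibition: signal is fraction of cell area covered by stained E-selectin grains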;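 for nuclei count: 100% = median nuclei count of all wells on the same plate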); conditions: HUVEC TNFalpha-induced E-selectin immunofluorescence imaging, at 2 µM; inhibition: stronger effect = higher value; nuclei count: measured here: cell number, toxicity
[3] = Primary imaging screen for DUSP6 inhibitors that restore phospho-Erk in transfected HeLa cells, chemical complementation (AID 609;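 active = compounds giving at least 50% inhibition in the cell-based MKP-3 phosphatase rescue imaging test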;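 for inhibition: phospho-Erk level distribution per well compared with pooled transfected vehicle control wells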); conditions: HeLa MKP-3 transfected, phospho-Erk imaging KS statistic, at 10 µM, cells stimulated with TPA for 15 min
[4] = molecular target: Dual specificity protein phosphatase 6 (Homo sapiens) (UniProt Q16828); assay: as above; conditions: HeLa MKP-3 transfected, phospho-Erk imaging KS statistic; at 10 µM; stronger effect = higher value; cells stimulated with TPA for 15 min
[5] = molecular target: Voltage-gated potassium channel subunit beta-2 (Rattus norvegicus) (UniProt P62483); assay: inhibitors of rat Kvbeta2 reductase activity – biochemical, NADPH fluorescence, primary screen (AID 622;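 active = fluorescence slope higher than the sample average by over 3 SD, cut at about -0.22 in these data, passing the limit was not always enough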;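 note: slope of raw intensity against log time taken from 70 to 1610 s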); conditions: recombinant KvBeta, 4-cyanobenzaldehyde reduction, at 10 µM, stronger effect = higher value
[6] = molecular target: Voltage-gated potassium channel subunit beta-2 (Rattus norvegicus) (UniProt P62483); assay: enhancers of rat Kvbeta2 NADPH turnover – biochemical, NADPH fluorescence, primary screen (AID 623;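 active = NADPH fluorescence slope more negative than the mean of all samples by about 3 SD, 99.7% confidence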;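 note: fluorescence intensity change per second fitted from 20 to 320 s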); conditions: Recombinant KvBeta, NADPH fluorescence decrease slope, 10 min; at 10 µM; stronger effect = lower value
[7] = molecular target: Alpha-2C adrenergic receptor (Homo sapiens) (UniProt P18825); assay: compounds altering alpha2C-coupled GIRK flux – cell-based, HEK293 alpha2C/GIRK1/2, thallium flux, primary screen (AID 624;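 active = fluorescence slope after compound addition differing from the mean of all screened samples at 99.7% confidence, in either direction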;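 note: slope of fluorescence ratio to pre-addition baseline per second over 15 to 24 s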); conditions: thallium flux BTC fluorescence, at 10 µM, actives lie on both sides
[8] = inhibitors of larval lipid processing in zebrafish, primary screen, whole organism, PED6 fluorescence, gall bladder and intestine (AID 686;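 active = a full or partial loss of lipid-probe fluorescence in the fish gall bladder, intestine or both, judged by eye; inactive = no fluorescence loss, or compound toxic to the fish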;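 note: larvae 5 to 7 days old with five fish per well; signal comes from phospholipase A2 cleavage of quenched PED6 carried via bile; overnight exposure to compound and PED6 before scoring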); conditions: Zebrafish larvae PED6 lipid processing, fluorescence scoring; screened at 20 µM (by protocol)
[9] = loss of swimming-algae plug formation – whole organism, Chlamydomonas reinhardtii, WT vs cilia-less mutant, absorbance, 96-well, primary screen (AID 463189); conditions: Chlamydomonas reinhardtii gravitaxis, OD600 absorbance, 2 days; at 10 µM; stronger effect = higher value;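 note: 0% = wild type cc124 cells in DMSO and 100% = ciliumless bld1 mutant cells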
[10] = blockers of RIG-like receptor reporter activation – cell-based, Sendai virus stimulus, luciferase, 10K MLSCN set, TLR/RLR signaling modifier project, primary screen (AID 602276;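 active = inhibition at or above 50% at 10 µM; inactive = inhibition below 50%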;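 note: firefly luciferase from ISG56 promoter only with Renilla not read in this screen; 0% = Sendai virus plus DMSO and 100% = medium plus DMSO without virus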); conditions: HEK293 RL24 IRF3 luciferase reporter, at 10 µM, stronger effect = higher value
[11] = TLR3 IRF3 reporter activation blockers – cell-based, poly I:C stimulus, luciferase, 10K MLSCN set, primary screen (AID 602277;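 active = inhibition of the reporter signal at or above 50%; inactive = inhibition below 50%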); conditions: HEK293-TLR3 RL24 IRF3 luciferase reporter, at 10 µM, stronger effect = higher value
[12] = measured here: cell density z-score
[13] = measured here: nuclear c-Myc green intensity z-score
[14] = measured here: nuclear pErk red intensity z-score, stronger effect = higher value

Sequence of Dual specificity protein phosphatase 6 (Homo sapiens) (Q16828 whole entry, looked up): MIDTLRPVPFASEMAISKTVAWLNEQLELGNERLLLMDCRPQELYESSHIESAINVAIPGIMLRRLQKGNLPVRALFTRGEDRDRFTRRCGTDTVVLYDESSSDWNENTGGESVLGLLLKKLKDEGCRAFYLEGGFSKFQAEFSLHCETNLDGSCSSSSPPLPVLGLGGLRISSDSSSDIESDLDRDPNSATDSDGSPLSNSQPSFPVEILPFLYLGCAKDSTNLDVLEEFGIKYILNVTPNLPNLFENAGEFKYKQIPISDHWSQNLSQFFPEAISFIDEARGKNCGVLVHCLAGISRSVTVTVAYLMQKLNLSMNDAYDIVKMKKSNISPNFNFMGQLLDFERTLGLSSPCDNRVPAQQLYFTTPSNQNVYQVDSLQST
Sequence of Alpha-2C adrenergic receptor (Homo sapiens) (P18825 whole entry, looked up): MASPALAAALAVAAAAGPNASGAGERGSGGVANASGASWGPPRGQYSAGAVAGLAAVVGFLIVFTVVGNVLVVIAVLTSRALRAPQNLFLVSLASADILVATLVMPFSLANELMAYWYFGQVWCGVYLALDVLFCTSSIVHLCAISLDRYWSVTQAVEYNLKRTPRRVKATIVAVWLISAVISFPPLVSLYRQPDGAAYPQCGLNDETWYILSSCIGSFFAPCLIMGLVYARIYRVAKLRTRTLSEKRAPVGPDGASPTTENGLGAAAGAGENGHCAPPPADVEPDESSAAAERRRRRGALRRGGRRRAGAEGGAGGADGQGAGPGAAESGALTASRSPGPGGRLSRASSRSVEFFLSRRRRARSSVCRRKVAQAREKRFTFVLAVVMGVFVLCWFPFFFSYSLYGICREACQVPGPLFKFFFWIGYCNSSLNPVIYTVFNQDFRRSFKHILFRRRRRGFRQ
Sequence of Voltage-gated potassium channel subunit beta-2 (Rattus norvegicus) (P62483 whole entry, looked up): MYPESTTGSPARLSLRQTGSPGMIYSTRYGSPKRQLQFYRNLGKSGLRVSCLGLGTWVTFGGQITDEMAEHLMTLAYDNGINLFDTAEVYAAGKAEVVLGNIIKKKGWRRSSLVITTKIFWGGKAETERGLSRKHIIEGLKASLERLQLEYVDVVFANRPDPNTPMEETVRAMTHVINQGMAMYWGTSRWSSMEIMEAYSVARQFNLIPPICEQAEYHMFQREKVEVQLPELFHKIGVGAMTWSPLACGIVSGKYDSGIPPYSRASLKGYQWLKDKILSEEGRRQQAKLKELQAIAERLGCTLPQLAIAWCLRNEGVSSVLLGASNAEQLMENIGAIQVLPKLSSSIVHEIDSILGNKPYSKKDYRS

Compound | cell count [1] | inhibition [1] | inhibition [2] | nuclei count [2] | z-score [3, 12] | z-score [3, 13] | z-score [3, 14] | inhibition [4] | fluorescence slope [5] | NADPH fluorescence slope [6] | slope [7] | outcome [8] | inhibition [9] | inhibition [10] | inhibition [11]
CCn1nc(C(=O)O)c(=O)c2cc3c(cc21)OCO3 | 692 | -0.9% (inactive) | -72.8% (inactive) | 125% | 0.431 | 0.329 | -0.702 | 1.48% (inactive) | -0.476 (inactive) | -5.5e-05 (inactive) | 0.00573 (inactive) | inactive | -5.01% (inactive) and 17.9% (inactive) | 8.87% (inactive) | 30.3% (inactive)
CCC1CCCCN1c1nc(-c2cccc(OC)c2O)nc2ccccc12 (configuration not stated) | 322 | 0.9% (inactive) | -128% (inactive) | 154% | -0.599 | 0.187 | 0.757 | -8.76% (inactive) | -0.454 (inactive) | -0.000132 (inactive) | 0.00525 (inactive) |  | 3.59% (inactive) |  | 
Cc1cccc(C)c1N1C(=O)C2ON(c3ccccc3)C(c3ccncc3)C2C1=O (configuration not stated) | 382 | -1.4% (inactive) | -151% (inactive) | 141% | 1.05 | 0.0518 | -0.286 | -1.75% (inactive) | -0.442 (inactive) | -0.000159 (inactive) | 0.00363 (inactive) |  | -6.35% (inactive) |  | 
Cc1noc(NS(=O)(=O)c2ccc(N)cc2)c1C | 559 | -7.4% (inactive) | -149% (inactive) | 114% | 0.375 | -0.266 | -1.23 | 5.42% (inactive) | -0.478 (inactive) | 2.4e-05 (inactive) | 0.00419 (inactive) | inactive | -6.69% (inactive) | -9.57% (inactive) | -11.4% (inactive)
CC1(C)S[C@@H]2[C@H](NC(=O)[C@H](C(=O)O)c3ccsc3)C(=O)N2[C@H]1C(=O)O | 519 | -8.9% (inactive) | -44% (inactive) | 99.7% | -1.03 | -0.916 | 0.566 | 7.39% (inactive) | -0.44 (inactive) | -4.7e-05 (inactive) | 0.00461 (inactive) | inactive | 11.7% (inactive) | 12.3% (inactive) | 36.3% (inactive)
COCCN(CCOC)C(=O)C12CCC(C)(C(=O)C1)C2(C)C (configuration not stated) | 237 | -4.2% (inactive) | 17.3% (inactive) | 124% | 0.486 | 2.03 | 1.23 | 10.5% (inactive) | -0.458 (inactive) | -5.9e-05 (inactive) | 0.00572 (inactive) |  | -24.6% (inactive) |  | 
COc1cccc(C2C(C(=O)c3cccs3)=C(O)C(=O)N2c2cc(C)on2)c1 (configuration not stated) | 316 | -1.9% (inactive) | -91.3% (inactive) | 148% | -0.295 | -1.2 | 1.95 | -7.01% (inactive) | -0.427 (inactive) | -0.000129 (inactive) | 0.00539 (inactive) |  | -2.3% (inactive) |  | 
COc1ccc(/C(O)=C2/C(=O)C(=O)N(CCN3CCOCC3)C2c2ccccn2)cc1OC (configuration not stated) | 409 | -7.4% (inactive) | -125% (inactive) | 158% | 1.75 | -1.41 | 1.12 | 15.8% (inactive) | -0.419 (inactive) | -9.3e-05 (inactive) | 0.00847 (inactive) |  | 6.74% (inactive) |  | 
CC(C)Cc1ccc(C(C)C(=O)O)cc1 (configuration not stated) | 604 | -0.8% (inactive) | -67.2% (inactive) | 132% | -0.577 | -0.145 | 0.0811 | -0.828% (inactive) | -0.469 (inactive) | -4.6e-05 (inactive) | 0.00562 (inactive) | inactive | 1.82% (inactive) and -1.73% (inactive) | -8.48% (inactive) | -4.09% (inactive)
CCOC(=O)N1CCN(/C=C(\C#N)c2nc3ccccc3s2)CC1 | 357 | -3.2% (inactive) | -5.3% (inactive) | 136% | 1.93 | 0.746 | -0.877 | 7.01% (inactive) | -0.404 (inactive) | -0.000116 (inactive) | 0.0139 (inactive) |  | -8.84% (inactive) |  | 
O=C1C(CCS(=O)c2ccccc2)C(=O)N(c2ccccc2)N1c1ccccc1 (configuration not stated) | 647 | 4.4% (inactive) | -95.5% (inactive) | 124% | 0.561 | 0.78 | -1.11 | 12.4% (inactive) | -0.436 (inactive) | -4.2e-05 (inactive) | 0.00501 (inactive) | inactive | -7.13% (inactive) | 7.23% (inactive) | 25.7% (inactive)
Oc1ccccc1-c1nc(NCc2ccco2)c2ccccc2n1 | 332 | 1.4% (inactive) | -50.6% (inactive) | 151% | -1.1 | 2.11 | -0.675 | -7.01% (inactive) | -0.396 (inactive) | -0.000126 (inactive) | 0.00698 (inactive) |  | -8.43% (inactive) |  | 
COc1ccc(C(=O)Nc2nc(N)n(-c3ccccc3)n2)cc1OC | 328 | 11.6% (inactive) | 8.6% (inactive) | 154% | -1.01 | 1.47 | 0.0402 | -1.75% (inactive) | -0.426 (inactive) | -0.000152 (inactive) | 0.00543 (inactive) |  | 12.5% (inactive) |  | 
O=C1C2ON(c3ccccc3)C(c3ccncc3)C2C(=O)N1c1ccc(Br)cc1 (configuration not stated) | 360 | -2.3% (inactive) | -22.2% (inactive) | 148% | -0.515 | -1.17 | -0.44 | 12.3% (inactive) | -0.414 (inactive) | -0.000135 (inactive) | 0.00415 (inactive) |  | 24.8% (inactive) |  | 
CC1=CC(c2ccccc2)n2nc(N3C(=O)C4CC=CCC4C3=O)nc2N1 (configuration not stated) | 367 | -3.2% (inactive) | -63.7% (inactive) | 153% | 0.978 | -0.382 | -0.0463 | -5.26% (inactive) | -0.41 (inactive) | -0.000143 (inactive) | 0.00753 (inactive) |  | -3.33% (inactive) |  | 
Cc1nnc(SCC2=C(C(=O)O)N3C(=O)[C@@H](NC(=O)Cn4cnnn4)[C@H]3SC2)s1 | 628 | -2.9% (inactive) | -103% (inactive) | 125% | -0.857 | 0.639 | 1.89 | -6.41% (inactive) | -0.495 (inactive) | -4.7e-05 (inactive) | 0.00463 (inactive) | inactive | 9.57% (inactive) and 15.2% (inactive) | 9.64% (inactive) | 21.6% (inactive)
c1ccc(CN2CCN(c3nc(-c4ccccn4)nc4ccccc34)CC2)cc1 | 275 | -1.9% (inactive) | -134% (inactive) | 96.6% | 0.978 | -1.13 | -0.507 | 20.2% (inactive) | -0.498 (inactive) | 4.9e-06 (inactive) | 0.00604 (inactive) |  | 130% (active) |  | 
O=C1CC(N(O)C2CC(=O)N(Cc3ccccc3)C2=O)C(=O)N1Cc1ccccc1 (configuration not stated) | 269 | -16.2% (inactive) | -15% (inactive) | 88.9% | -0.0667 | 1.6 | -0.253 | 3.5% (inactive) | -0.433 (inactive) | -5.6e-06 (inactive) | 0.0039 (inactive) |  | 13.4% (inactive) |  | 
CN1CCN(Cc2c(O)ccc3c(-c4ccccc4)cc(=O)oc23)CC1 | 362 | 6% (inactive) | -97.7% (inactive) | 124% | 0.437 | -1.09 | 0.493 | 1.48% (inactive) | -0.269 (inactive) | -2.1e-05 (inactive) | 0.00684 (inactive) |  | 8.71% (inactive) |  | 
CCOc1ccc(C2C(C(=O)c3ccc(C)o3)=C(O)C(=O)N2CCN2CCOCC2)cc1OC (configuration not stated) | 248 | -6% (inactive) | -49.4% (inactive) | 93.8% | 0.462 | 0.354 | 0.737 | -12.3% (inactive) | -0.458 (inactive) | -2.1e-05 (inactive) | 0.00423 (inactive) |  | -15.3% (inactive) |  | 
O=C1C2ON(c3ccccc3)C(c3ccncc3)C2C(=O)N1c1ccccc1 (configuration not stated) | 359 | -4.2% (inactive) | -13.9% (inactive) | 147% | 0.798 | -1.22 | 0.675 | -14% (inactive) | -0.419 (inactive) | -0.000134 (inactive) | 0.00494 (inactive) |  | 5.79% (inactive) |  | 
CC(C)(C)c1ccc(C(O)CCCN2CCC(C(O)(c3ccccc3)c3ccccc3)CC2)cc1 (configuration not stated) | 520 | 6.8% (inactive) | -51.1% (inactive) | 108% | 0.975 | 0.958 | -1.3 | 21.2% (inactive) |  |  | 0.00381 (inactive) | inactive | 24.3% (inactive) and 153% (active) | 25.2% (inactive) | 30% (inactive)
Cc1ccc2nc(NCc3ccccc3)[nH]c2c1 | 360 | -2.3% (inactive) | -217% (inactive) | 171% | -0.018 | -0.878 | 0.83 | -14% (inactive) | -0.447 (inactive) | -0.00018 (inactive) | 0.00328 (inactive) |  | 24.8% (inactive) |  | 
Cc1cc(NS(=O)(=O)c2ccc(N)cc2)no1 | 614 | 2.1% (inactive) | -43.4% (inactive) | 117% | -1.02 | -0.449 | 1.11 | -5.24% (inactive) | -0.445 (inactive) | -2.3e-05 (inactive) | 0.00461 (inactive) | inactive | 1.6% (inactive) | 19.8% (inactive) | 31.9% (inactive)
CCOc1ccc(/C(O)=C2/C(=O)C(=O)N(c3nc(C)c(C)s3)C2c2ccco2)cc1 (configuration not stated) | 326 | 13.9% (inactive) | -54.1% (inactive) | 106% | -0.851 | 0.684 | 1.89 | -10.5% (inactive) | -0.39 (inactive) | -5.6e-05 (inactive) | 0.00508 (inactive) |  | -2.1% (inactive) |  | 
